Bioassay records (PubChem)
Hits are enriched below; roughly 21% of the tested compounds scored in any of these assays.
Pf growth 96h = inhibits malaria parasite growth, 96 h. P. falciparum luciferase reporter growth, 96 h. Potency, µM (highest dose often 28.7 µM), for inactives: at the top dose activity change, negative = inhibition, usual class: inhibitors. 320,000 tested, 6.9% active; note: potency is the fitted concentration of half-maximal effect; % is set by controls: 0 for no effect and ±100 for the full control effect
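Parasite growth measured via integrated firefly luciferase reporter in P. falciparum. Infected erythrocytes at 2% hematocrit, 0.05% parasitemia final were treated 96 hours at 37 C under 5% CO2, and luminescence was read.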
Pf growth 48h = P. falciparum growth inhibition at 48 hours (one generation); P. falciparum luciferase growth in erythrocytes, 48 h; Potency, µM (series often up to 28.7 µM), inactives show at the highest dose activity change, negative = inhibition, actives largely listed as inhibitors; 310,000 tested, 5.9% active; note: potency is the fitted concentration of half-maximal effect; % is set by controls: 0 for no effect and ±100 for the full control effect
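Compounds are pin-transferred into medium, infected erythrocytes (2% hematocrit, 0.1% parasitemia final) are added, and plates sit one parasite generation at 37 C in 5% CO2. Detection reagent is then added and luminescence measured.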
HCV inh = HCV inhibition; Potency, µM (titrated, usually from 41.8 µM), without a hit: top-dose activity change, negative = inhibition, most hits filed as inhibitors; AID 651820; 340,000 tested, 3.4% active; Huh7.5.1 HCVcc-Cre infection, luciferase reporter, 44 h; note: potency is the fitted concentration of half-maximal effect; % is set by controls: 0 for no effect and ±100 for the full control effect
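A cell-based infection assay in which seeded cells (1,000 per well) receive test compound after 4 h, are inoculated with HCVcc-Cre at approximately 0.5 moi, and are incubated 44 h before luminescence detection.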
AMA1 RON2 block = AMA1-RON2 (P. falciparum) interaction inhibition; Potency, µM (series often up to 58.2 µM), inactives show top-dose activity change, negative = inhibition, hits mostly inhibitors; AID 720542; AlphaScreen AMA1-biotinylated RON2 peptide binding; 360,000 tested, 0.2% active;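 note: potency is the fitted concentration of half-maximal effect; 0% = vehicle wells and -100% = peptide control; nearly all actives have a fitted effect of over 45% in size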
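AMA1 (3D7) with his tag at 25 nM final met compounds first, then biotinylated RON2 peptide at 25 nM; detection used donor plus acceptor beads, 10 µg/mL apiece, read by AlphaScreen after 30 min at room temperature.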
Shiga toxin inh = blocks Shiga toxin action in Vero cells | Vero cells, Shiga toxin protein synthesis inhibition reporter | inhibition, % at 38.7 µM | 290,000 tested, 9.2% active; in the data active = inhibition mostly above about 28%, no sharp cut-off; inactive = mostly below about 43%; note: 0% is about no effect
CHX counter = affects cycloheximide protein synthesis inhibition readout, counter-screen. AID 2314. 300,000 tested, 12% active. max response, %. cell reporter, cycloheximide protein synthesis inhibition counterscreen; in the data active = max response mostly above about 13%, no sharp cut-off; inactive = mostly below about 14%; note: read at 38.3 µM for the half of the compounds with a filed dose; 0% is about no effect
* = called active by the depositor; ? = inconclusive; nt = not tested or not shown; [ ] = another dose, or the depositor's remark. Unless noted, calls come from the whole dose curve; as a rule, active = well fitted curve in the direction sought with a large enough effect; inconclusive = small, poorly fitted or top-dose-only effect, or another doubt; inactive = no such curve, though single readings can be large; an effect the other way counts as inactive or inconclusive.

SMILES | Pf growth 96h | Pf growth 48h | HCV inh | AMA1 RON2 block | Shiga toxin inh | CHX counter
CCNC(=O)C1CCCN(C(=O)c2ccc3ccccc3c2)CC1 (centres undefined) | nt | nt | nt | 5% | nt | nt
Cc1ccccc1NC(=O)/C(C#N)=C/c1ccsc1 | ? | 1% | 1% | -7% | 37* | 25*
C=CCNc1ncnc2c1ncn2[C@H]1CN(C2CCCC2)C[C@@H](CO)O1 | nt | nt | nt | 6% | nt | nt
Cc1cccnc1CN1CCN(C(=O)c2cc(COc3ccc4ncccc4c3)on2)CC1 | ? | 8% | 4µM* | 31% | -6 | 2
Clc1ccccc1Nc1nc(NCC2CC2)nc2ccsc12 | nt | nt | nt | -2% | nt | nt
CC(=O)Oc1ccccc1Cn1c(C)c(C(=O)N(C)Cc2ccc(F)cc2)sc1=O | nt | nt | nt | -3% | nt | nt
CC(=O)Nc1ccccc1C(=O)N1CCN(Cc2ccc3c(c2)OCO3)CC1 | -16% | 17% | 11% | -8% | 2 | 1
Cc1cccc(NC(=O)c2cc3cc([N+](=O)[O-])ccc3s2)n1 | 162% | 118% | -23% | -2% | 56 | 19*
COCCC(=O)N1CCCC(C(=O)c2ccc(C(F)(F)F)cc2)C1 (centres undefined) | 13µM* | -1% | 8% | 9% | 7 | -1
Cc1ccc(-c2csc(NC(=O)CCNC(=O)c3ccco3)n2)cc1 | ? | ? | -6% | -2% | 43* | 20*
COc1ccc(CCN(Cc2cc3cccc(C)c3[nH]c2=O)C(=O)NC2CCCCC2)cc1OC | 2.9µM* | nt | 6% | -6% | 12 | -5
COc1ccccc1Oc1nc2c(c(=O)n(Cc3ccccc3F)c(=O)n2C)n1C | 15µM* | -25% | ? | 4% | -9 | -2
Cc1cccc(-c2nc3cc([N+](=O)[O-])ccc3o2)c1 | 5% | 160% | -3% | 0% | 92* | 36*
CC[C@]12C(=O)N(C)C[C@H]([C@@H]3C(=O)N(C)C(=O)[C@@H]31)N2C(=O)c1ccc(Br)cc1 | nt | nt | 5% | 7% | nt | nt
CCCCCC(CC(=O)NO)C(=O)NC(C(=O)N1CCCC1CO)C(C)C (centres undefined) | 2.9µM* | 3.3µM* | ? | 25% | nt | nt
C/C(=N\NC(=O)C1=NNC(=O)C1C)c1cccs1 (centres undefined) | 3% | 0% | -9% | 35% | 90* | 34*
CC(C)C(=O)Nc1ccc(NC(=O)c2ccccn2)cn1 | 10% | 39% | -1% | 113% | 42* | 27*
CCOC(=O)C1CCCN(C(=O)c2ccccc2)CC1 (centres undefined) | nt | nt | nt | 3% | nt | nt
CCN(CC)S(=O)(=O)c1cc(C(=O)Nc2cc(Cl)ccc2N2CCN(C)CC2)ccc1Cl | 2.6µM* | nt | 6% | 1% | -14 | -4
CCOC(=O)C1CCCN(C(=O)c2ccc(F)c(C)c2)CC1 (centres undefined) | nt | nt | nt | -1% | nt | nt
CN1CCN(c2cc3c(cc2F)c(=O)c(C(=O)O)cn3-c2ccc(F)cc2)CC1 | 6.7µM* | ? | nt | nt | nt | nt
CCN(CC)CCN(C(=O)Cn1nnc(-c2ccc(C)o2)n1)C(C(=O)NC1CCCC1)c1ccc(F)cc1 (centres undefined) | ? | ? | -16% | 5% | -6 | -7
Cc1cc(C)c(C(=O)/C=C/c2cccc3ccccc23)c(=O)[nH]1 | ? | ? | 11µM* | -9% | -12 | 0
S=C1SCN(CCc2ccccc2)CN1CCc1ccccc1 | nt | nt | nt | 131% | nt | nt
C[C@H](NC(=O)C1CCN(S(=O)(=O)c2ccccc2)CC1)C(=O)NCc1ccc(Cl)c(Cl)c1 | ? | 15% | -15% | -7% | -10 | -7
SMILES | Pf growth 96h | Pf growth 48h | HCV inh | AMA1 RON2 block | Shiga toxin inh | CHX counter
Cc1cc(C(=O)OC(C)C(=O)NC2CCCCC2C)c2ccccc2n1 (centres undefined) | nt | nt | nt | -10% | nt | nt
C[C@H](CO)N1C[C@H](C)[C@@H](CN(C)C(=O)Nc2ccc3c(c2)OCO3)Oc2ccc(NC(=O)Cn3cnnn3)cc2C1=O | nt | nt | 14% | 4% | nt | nt
Cc1c(-c2ccccc2)nc2ccccc2c1C(=O)Nc1ccncc1 | 0.33µM* | 1.7µM* | ? | -6% | -14 | -4
Cn1c(SCc2ccc(F)cc2)nnc1-c1ccccn1 | 205% | 59% | 3% | -18% | 116* | 39*
Cc1cc(C)n(C(=O)c2cc3sccc3[nH]2)n1 | -20% | 39% | ? | 5% | 64* | 30*
CCN(CC)CCNC(=O)c1ccc(NC(=O)C2CCN(c3ncnc4sc(C)c(C)c34)CC2)cc1 | ? | ? | 13µM* | -8% | 30 | 20
Cc1cccc(NC(=S)NNC(=O)c2sccc2C)c1 | nt | 141% | 20% | 79% | 107 | 25*
CCc1ccc(N=c2c([N+](=O)[O-])nn(-c3ccc4c(c3)OCCO4)n2O)cc1 | ? | 8% | -10% | ? | 46* | 34*
O=C(Nc1cc2c(cc1Br)OCCO2)c1cccnc1 | -4% | 33% | 19% | -9% | 66 | 24*
CN(C(=O)c1cccc(NC(=O)Cc2ccc(NC(=O)C3CCCN(C(=O)CCc4ccccc4)C3)cc2)c1)C1CCCC1 (centres undefined) | nt | nt | ? | -5% | nt | nt
CCOC(=O)C1=CCC(c2cc3ccccc3[nH]2)NC1 (centres undefined) | nt | nt | nt | 13% | nt | nt
C/C(=N\NC(=O)c1cccs1)c1cccnc1 | 35% | 42% | 4% | 46% | 72 | 17
CC1CCN(S(=O)(=O)c2ccc3ncn(CC(=O)N4CCN(C)CC4)c(=O)c3c2)CC1 | 15% | -6% | 9% | 17% | -26 | -6
CCCc1cc(=O)[nH]c(SCC(=O)N2N=C(c3ccc(Cl)cc3)CC2c2ccco2)n1 (centres undefined) | 36% | 42% | 15% | -16% | 11 | 9
CC[C@]12c3[nH]c4ccccc4c3CCN1C(=O)C(CC(=O)NC/C=C(\C)CCC=C(C)C)C[C@@H]2C(=O)N1CCN(C(=O)c2ccco2)CC1 (some centres undefined) | nt | nt | ? | -18% | nt | nt
COc1ccc(O)c(-c2cc(C(F)(F)C(F)F)nc(-c3ccccc3)n2)c1 | 2.9µM* | 13µM* | ? | -7% | 18 | -1
N#C/C(=C\c1ccccc1O)C(=O)Nc1ccccn1 | 20% | 46% | 14% | 17% | 82* | 21*
CCOc1ccc(S(=O)(=O)N(CC)CC)cc1NC(=O)CSCc1c(C)noc1C | ? | ? | -19% | 5% | nt | nt
CCOc1ccc(OCCOc2ncnc3ccccc23)cc1 | 63% | 18% | 2% | -2% | 68 | 41*
CSc1ccccc1C(=O)C1CCCN(C(=O)c2cccc(Cn3cccn3)c2)C1 (centres undefined) | nt | nt | nt | 0% | nt | nt
CCCn1cc(CN2CCC(N3CCC(C(=O)N4CCOCC4)CC3)CC2)c(C)n1 | -12% | 24% | 2% | 0% | 12 | -3
COc1ccc(C2/C(=C(\O)c3ccc4c(c3)OCCO4)C(=O)C(=O)N2CCCn2ccnc2)cc1 (centres undefined) | ? | ? | 6% | 4% | 28 | 18
O=C(NC(Cc1ccccc1)C(=O)O)/C(=C/c1ccc(Br)cc1)NC(=O)c1ccc(Br)o1 (centres undefined) | 18% | 7% | 17% | 17% | -32 | 0
